# Results published in PubChem BioAssay (Tox21).
# A number with no mark means an inactive call. Records with an inconclusive call do not appear. A call without a number means that no potency is given here. Active and inactive are the calls of the source. Calls come from the whole dose curve; as a rule, active = well fitted curve in the direction sought with a large enough effect in the repeat runs; inconclusive = weak or mixed curves; inactive = no such curve, though single readings can be large; an effect the other way counts as inactive or inconclusive.
# Assays:
# [1] = qHTS RealTime-Glo MT Cell Viability Assay in HepG2 cells - 24 hour (AID 1224867); note: nearly all actives have a fitted effect of over 50% in size
# Outline: (§1)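 Real-time, nonlytic viability: 600 HepG2 cells/well mixed with NanoLuc enzyme plus prosubstrate; 5 h settle, compound (DMSO) added by pintool; luminescence monitored over 40 h at 37 C.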
# [2] = qHTS RealTime-Glo MT Cell Viability Assay in HEK293 cells - 32 hour (AID 1224868); note: top concentration of the series differs between compounds; nearly all actives have a fitted effect of over 50% in size
# Outline: (§2)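 Cells + reagent dispensed (600 cells/well, HEK293) → 5 h at 37 C/5% CO2 → 23 nL compound in DMSO pinned → 40 h at 37 C → luminescence read at 0, 8, 16, 24, 32, 40 h.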
# [3] = A CellTox Green Cytotoxicity Assay to monitor cytotoxicity in HEK293 cells - 0 hour (AID 1224869); note: nearly all actives have a fitted effect of over 50% in size
# Outline: (§3)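 Cytotoxicity was tracked continuously in HEK293 cells by a DNA-binding dye excluded from viable cells. Compounds were transferred in DMSO 5 h after seeding; fluorescence was recorded at intervals up to 40 h.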
# [4] = qHTS RealTime-Glo MT Cell Viability Assay in HepG2 cells - 40 hour (AID 1224870); note: nearly all actives have a fitted effect of over 50% in size
# Outline: (§4)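 Real-time viability: cells seeded at 600 per well together with NanoLuc and cell-permeant prosubstrate, compounds added after 5 h incubation. Luminescence tracked at 0, 8, 16, 24, 32 and 40 h of exposure.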
# [5] = A CellTox Green Cytotoxicity Assay to monitor cytotoxicity in HEK293 cells - 40 hour (AID 1224871); note: nearly all actives have a fitted effect of over 45% in size
# Outline: as §3
# [6] = qHTS RealTime-Glo MT Cell Viability Assay in HEK293 cells - 16 hour (AID 1224872)
# Outline: as §2
# [7] = qHTS RealTime-Glo MT Cell Viability Assay in HepG2 cells - 8 hour (AID 1224873); note: nearly all actives have a fitted effect of over 55% in size
# Outline: as §4
# [8] = qHTS RealTime-Glo MT Cell Viability Assay in HEK293 cells - 40 hour (AID 1224874); details: RealTime-Glo luminescence, hits give low values; note: nearly all actives have a fitted effect of over 50% in size
# Outline: (§5)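 Nonlytic bioluminescent viability monitoring. HEK293 at 600 cells/well with reagent; 5 h settle; compound transfer by pintool; plates held at 37 C and read at set time points.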
# [9] = A CellTox Green Cytotoxicity Assay to monitor cytotoxicity in HEK293 cells - 24 hour (AID 1224875); note: series mostly up to about 77 µM; nearly all actives have a fitted effect of over 45% in size
# Outline: as §3
# [10] = A CellTox Green Cytotoxicity Assay to monitor cytotoxicity in HepG2 cells - 16 hour (AID 1224876); note: nearly all actives have a fitted effect of over 45% in size
# Outline: (§6)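 Real-time, homogeneous cytotoxicity readout: dead-cell DNA staining by CellTox Green in HepG2 monolayers, fluorescence measured at timed intervals up to 40 h of continuous compound exposure.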
# [11] = A CellTox Green Cytotoxicity Assay to monitor cytotoxicity in HepG2 cells - 24 hour (AID 1224878); note: nearly all actives have a fitted effect of over 45% in size
# Outline: as §6
# [12] = A CellTox Green Cytotoxicity Assay to monitor cytotoxicity in HepG2 cells - 40 hour (AID 1224879); note: nearly all actives have a fitted effect of over 40% in size
# Outline: as §6
# [13] = qHTS RealTime-Glo MT Cell Viability Assay in HEK293 cells - 0 hour (AID 1224880); note: nearly all actives have a fitted effect of over 45% in size; note: potency is the fitted concentration of half-maximal effect; for activity change, negative = cytotoxicity: top concentration of the series differs between compounds
# Outline: as §5
# [14] = A CellTox Green Cytotoxicity Assay to monitor cytotoxicity in HEK293 cells - 32 hour (AID 1224881); note: nearly all actives have a fitted effect of over 40% in size
# Outline: as §3
# [15] = A CellTox Green Cytotoxicity Assay to monitor cytotoxicity in HepG2 cells - 0 hour (AID 1224882); note: nearly all actives have a fitted effect of over 35% in size
# Outline: as §6
# [16] = A CellTox Green Cytotoxicity Assay to monitor cytotoxicity in HepG2 cells - 32 hour (AID 1224883); note: nearly all actives have a fitted effect of over 50% in size
# Outline: as §6
# [17] = A CellTox Green Cytotoxicity Assay to monitor cytotoxicity in HEK293 cells - 8 hour (AID 1224884); note: nearly all actives have a fitted effect of over 35% in size
# Outline: as §3
# [18] = qHTS RealTime-Glo MT Cell Viability Assay in HepG2 cells - 16 hour (AID 1224885); note: nearly all actives have a fitted effect of over 50% in size
# Outline: as §1
# [19] = qHTS RealTime-Glo MT Cell Viability Assay in HEK293 cells - 24 hour (AID 1224886)
# Outline: as §2
# [20] = qHTS RealTime-Glo MT Cell Viability Assay in HepG2 cells - 32 hour (AID 1224877); note: nearly all actives have a fitted effect of over 55% in size
# Outline: as §1
structure (smiles),measurement,setting,value
CC[C@@]1(c2ccccc2)NC(=O)N(C)C1=O,outcome,[1],inactive
same,outcome,[2],inactive
same,outcome,[3],inactive
same,outcome,[4],inactive
same,Potency,[5],inactive
same,outcome,[6],inactive
same,outcome,[7],inactive
same,max response,[8],14.4%
same,Potency,[9],inactive
same,Potency,[10],inactive
same,Potency,[11],inactive
same,Potency,[12],inactive
same,Potency,[13],inactive
same,Potency,[14],inactive
same,Potency,[15],inactive
same,Potency,[16],inactive
same,Potency,[17],inactive
same,outcome,[18],inactive
same,outcome,[19],inactive
CC(C)(O)c1ccc(C(C)(C)O)cc1,outcome,[1],inactive
same,outcome,[2],inactive
same,outcome,[3],inactive
same,outcome,[4],inactive
same,Potency,[5],inactive
same,outcome,[6],inactive
same,outcome,[7],inactive
same,max response,[8],0.887%
same,Potency,[9],inactive
same,outcome,[20],inactive
same,Potency,[11],inactive
same,Potency,[12],inactive
same,Potency,[13],inactive
same,Potency,[14],inactive
same,Potency,[15],inactive
same,Potency,[16],inactive
same,Potency,[17],inactive
same,outcome,[18],inactive
same,outcome,[19],inactive
c1cc2ccc3ccc4ccc5cccc6c(c1)c2c3c4c56,"activity change, negative = cytotoxicity",[1],-0.157% [at 2.72 µM]
same,"activity change, negative = cytotoxic",[2],0.861% [at 2.72 µM]
same,cytotoxicity,[3],-4.63% [at 2.72 µM]
same,"activity change, negative = cytotoxic",[4],-2.6% [at 2.72 µM]
same,cytotoxicity increase,[5],-13.8% [at 2.72 µM]
same,"activity change, negative = cytotoxicity",[6],-0.658% [at 2.72 µM]
same,"viability change, negative = cytotoxic",[7],0.803% [at 2.72 µM]
same,max response,[8],1.82%
same,activity change,[9],"-12.1% [at 2.72 µM, hits give high values]"
same,cytotoxicity increase,[10],-15.3% [at 2.72 µM]
same,cytotoxicity increase,[12],-16.7% [at 2.72 µM]
same,"activity change, negative = cytotoxicity",[13],-3.02% [at 2.72 µM]
same,cytotoxicity increase,[14],-14.8% [at 2.72 µM]
same,cytotoxicity increase,[16],-14.8% [at 2.72 µM]
same,"activity change, negative = cytotoxic",[18],0.567% [at 2.72 µM]
same,"activity change, negative = cytotoxicity",[19],0.461% [at 2.72 µM]
CC(C)(C)C(=O)CC(=O)C(C)(C)C,outcome,[1],inactive
same,outcome,[2],inactive
same,outcome,[3],inactive
same,outcome,[4],inactive
same,Potency,[5],inactive
same,outcome,[6],inactive
same,outcome,[7],inactive
same,max response,[8],-12.1%
same,Potency,[9],inactive
same,Potency,[10],inactive
same,Potency,[11],inactive
same,Potency,[12],inactive
same,Potency,[13],inactive
same,Potency,[14],inactive
same,Potency,[17],inactive
same,outcome,[18],inactive
same,outcome,[19],inactive
CCCCCCC(=O)c1ccccc1,outcome,[1],inactive
same,outcome,[2],inactive
same,outcome,[3],inactive
same,outcome,[4],inactive
same,Potency,[5],inactive
same,outcome,[6],inactive
same,outcome,[7],inactive
same,max response,[8],-0.886%
same,Potency,[9],inactive
same,Potency,[10],inactive
same,Potency,[11],inactive
same,Potency,[12],inactive
same,Potency,[13],inactive
same,Potency,[15],inactive
same,Potency,[16],inactive
same,Potency,[17],inactive
same,outcome,[18],inactive
same,outcome,[19],inactive
O=S(=O)(O)CC(O)CCl (stereo unspecified),outcome,[1],inactive
same,outcome,[2],inactive
same,outcome,[3],inactive
same,outcome,[4],inactive
same,Potency,[5],inactive
same,outcome,[6],inactive
same,outcome,[7],inactive
same,max response,[8],5.44%
same,Potency,[9],inactive
same,Potency,[10],inactive
same,outcome,[20],inactive
same,Potency,[12],inactive
same,Potency,[14],inactive
same,Potency,[15],inactive
same,Potency,[16],inactive
same,Potency,[17],inactive
same,outcome,[18],inactive
same,outcome,[19],inactive
CC(CC(=O)Cl)CC(C)(C)C (stereo unspecified),outcome,[1],inactive
same,outcome,[2],inactive
same,outcome,[3],inactive
same,outcome,[4],inactive
same,Potency,[5],inactive
same,outcome,[6],inactive
same,outcome,[7],inactive
same,max response,[8],4.64%
same,Potency,[9],inactive
same,Potency,[10],inactive
same,Potency,[11],inactive
same,Potency,[12],inactive
same,Potency,[13],inactive
same,Potency,[14],inactive
same,outcome,[18],inactive
same,outcome,[19],inactive
COc1cc(S(N)(=O)=O)cc(C(=O)O)c1OC,outcome,[1],inactive
same,outcome,[2],inactive
same,outcome,[3],inactive
same,outcome,[4],inactive
same,Potency,[5],inactive
same,outcome,[6],inactive
same,outcome,[7],inactive
same,max response,[8],0.543%
same,Potency,[9],inactive
same,Potency,[10],inactive
same,outcome,[20],inactive
same,Potency,[12],inactive
same,Potency,[15],inactive
same,Potency,[17],inactive
same,outcome,[18],inactive
same,outcome,[19],inactive
CCOC(=O)CN1CCCC1=O,outcome,[1],inactive
same,outcome,[2],inactive
same,outcome,[3],inactive
same,outcome,[4],inactive
same,Potency,[5],inactive
same,outcome,[6],inactive
same,outcome,[7],inactive
same,max response,[8],0.653%
same,Potency,[9],inactive
same,Potency,[10],inactive
same,outcome,[20],inactive
same,Potency,[12],inactive
same,Potency,[13],inactive
same,Potency,[15],inactive
same,Potency,[16],inactive
same,outcome,[18],inactive
same,outcome,[19],inactive
CC1(C)CC(N)CC(C)(C)N1,outcome,[1],inactive
same,outcome,[2],inactive
same,outcome,[3],inactive
same,outcome,[4],inactive
same,Potency,[5],inactive
same,outcome,[6],inactive
same,outcome,[7],inactive
same,max response,[8],16.7%
same,Potency,[9],inactive
same,Potency,[10],inactive
same,Potency,[11],inactive
same,Potency,[12],inactive
same,Potency,[14],inactive
same,Potency,[15],inactive
same,Potency,[17],inactive
same,outcome,[18],inactive
same,outcome,[19],inactive
O=C(CCBr)N1CCN(C(=O)CCBr)CC1,outcome,[1],inactive
same,outcome,[2],inactive
same,outcome,[3],inactive
same,outcome,[4],inactive
same,Potency,[5],inactive
same,outcome,[6],inactive
same,outcome,[7],inactive
same,max response,[8],1.87%
same,Potency,[9],inactive
same,Potency,[10],inactive
same,outcome,[20],inactive
same,Potency,[12],inactive
same,Potency,[14],inactive
same,Potency,[15],inactive
same,Potency,[17],inactive
same,outcome,[19],inactive
CCC(C)(C)C,outcome,[1],inactive
same,outcome,[2],inactive
same,outcome,[3],inactive
same,outcome,[4],inactive
same,Potency,[5],inactive
same,outcome,[6],inactive
same,outcome,[7],inactive
same,max response,[8],2.63%
same,Potency,[9],inactive
same,Potency,[10],inactive
same,outcome,[20],inactive
same,Potency,[12],inactive
same,Potency,[13],inactive
same,Potency,[14],inactive
same,Potency,[15],inactive
same,Potency,[16],inactive
same,Potency,[17],inactive
same,outcome,[19],inactive
CN(C)c1cc(NC(=O)CNC(C)(C)C)c(O)c2c1C[C@H]1C[C@H]3[C@H](N(C)C)C(=O)C(C(N)=O)=C(O)[C@@]3(O)C(=O)C1=C2O,outcome,[1],inactive
same,outcome,[2],inactive
same,outcome,[3],inactive
same,outcome,[4],inactive
same,Potency,[5],inactive
same,outcome,[6],inactive
same,outcome,[7],inactive
same,max response,[8],2.22%
same,Potency,[9],inactive
same,Potency,[10],inactive
same,Potency,[11],inactive
same,Potency,[12],inactive
same,Potency,[13],inactive
same,Potency,[14],inactive
same,Potency,[17],inactive
same,outcome,[18],inactive
same,outcome,[19],inactive
CC(=O)OCC(=O)[C@@]1(O)CC[C@H]2[C@@H]3CCC4=CC(=O)C=C[C@]4(C)[C@H]3[C@@H](O)C[C@@]21C,outcome,[1],inactive
same,outcome,[2],inactive
same,outcome,[3],inactive
same,outcome,[4],inactive
same,Potency,[5],inactive
same,outcome,[6],inactive
same,outcome,[7],inactive
same,max response,[8],-2.13%
same,Potency,[9],inactive
same,Potency,[10],inactive
same,outcome,[20],inactive
same,Potency,[12],inactive
same,Potency,[13],21.3 µM (active)
same,Potency,[14],inactive
same,Potency,[15],inactive
same,Potency,[17],inactive
same,outcome,[19],inactive
